# A selection follows.
# aSyn 5UTR act: Activators working through SNCA 5'UTR binding (MLPCN); alpha-synuclein 5'UTR reporter, activators screen; activity score, % (tested at 7.5 µM), hits read low; 300,000 tested, 7.1% active; AID 1814; in the data active = activity score below about -60%
# Hits are given with their value; n = inactive.
SMILES,aSyn 5UTR act
O=C(c1cc2c(s1)-c1ccccc1OC2)N1CCC2(CC1)OCCO2,-129
O=C(c1ccc2c(c1)ncn2C1CCCCC1)N1CCC2(CC1)OCCO2,-171
CC(=O)O[C@@]12CO[C@@H]1C[C@H](O)[C@@]1(C)C(=O)[C@H](O)C3=C(C)[C@@H](OC(=O)[C@H](O)[C@@H](NC(=O)c4ccccc4)c4ccccc4)C[C@@](O)([C@@H](OC(=O)c4ccccc4)C12)C3(C)C (some centres undefined),n
O=c1c2ccccc2[nH]c(=S)n1-c1ccc2c(c1)OCCO2,-105
CCn1nc(-c2ccccc2)nc2c(=O)n(C)c(=O)nc1-2,-84
CN(C)C(=O)Oc1cccc(-c2cn3cc(Cl)ccc3n2)c1,-82
CN1C(=O)C(=Cc2ccc(OCCN(C)c3ccccn3)cc2)C(=O)N(C)C1=O,-82
Nc1c2c(nc3sc4c(c13)CCCC4)CCCC2,-118
Clc1ccc2sc(C3CCNCC3)nc2c1,-159
Cc1nc2ccccc2c(=O)n1-c1ccc(Cl)c(Cl)c1,-138
NC(=O)c1cn(C2OC(CO)C(O)C2O)c2ncnc(N)c12 (centres undefined),n
O=C1NC(=O)C(CCc2ccncc2)(Cc2cccc(Cl)c2Cl)C(=O)N1c1ccc(Br)cc1 (centres undefined),n
CC1CCC/C=C/C2CC(O)CC2C(O)/C=C/C(=O)O1 (centres undefined),n
O=C(c1ccccc1)c1ccc(N=Nc2c(O)[nH]c(=O)[nH]c2=O)cc1,-74
COc1ccccc1CN1CCCC(C(=O)c2ccccc2SC)C1 (centres undefined),n
CC(C)(C)c1ccc(CSc2cnn(C(C)(C)C)c(=O)c2Cl)cc1,n
C=CCN1C(=O)NC(=O)/C(=C/c2ccc(OC)c(COc3ccc(NC(C)=O)cc3)c2)C1=O,-64
CC[n+]1c(/C=C/C=C/c2ccc(N(C)C)cc2)sc2ccccc21,n
CN(C)c1ccc(C(=O)N/N=C/C23CC[C@@H](O)CC2(O)CC[C@@H]2[C@@H]3CCC3(C)C(C4=CC(=O)OC4)CCC23O)cc1 (some centres undefined),n
CN1CCN(c2ccc3c(c2)S(=O)(=O)c2ccccc2C3=O)CC1,-112
CC1CCN(CC(=O)c2ccccc2Cl)CC1,-134
COc1ccc(C(=O)N/N=C/C23CC[C@@H](O)CC2(O)CC[C@@H]2[C@@H]3CCC3(C)C(C4=CC(=O)OC4)CCC23O)cc1 (some centres undefined),n
CCOC(=O)c1cc2c(cn1)[nH]c1ccccc12,-142
CCc1ccc(NC(=O)CCNC(=O)N2C[C@H]3C[C@@H](C2)c2cccc(=O)n2C3)cc1,-70
Cc1cc(N=Nc2ccccc2C)ccc1N,-103
SMILES,aSyn 5UTR act
CCC(=O)c1ccc(OC(=O)N(C)c2ccccc2)cc1,-118
CCOC(=O)c1c(N)n(CCCOC(=O)c2ccco2)c2nc3ccccc3nc12,n
Cn1ccc(NC(=O)CCl)n1,-70
COC(=O)C(O)(c1ccc(NC(=S)NC(=O)c2ccccc2)cc1)C(F)(F)F (centres undefined),-80
CC12CC[C@H]3[C@@H](CCC4(O)C[C@H](O)CCC34/C=N/NC(=O)c3ccccc3F)C1(O)CCC2C1=CC(=O)OC1 (some centres undefined),n
Cc1nc2cc(-c3ccccc3)nn2c(C)c1CCC(=O)N1CCC2(CC1)OCCO2,n
CCOc1ccccc1-n1c(O)c(C=Nc2ccc(N(CC)CC)cc2)c(=O)[nH]c1=O,-66
[O-]c1ccccc1-[n+]1c(-c2ccccc2)cc(-c2ccccc2)cc1-c1ccccc1,n
CC/C(=N\N1CCCCC1)c1c(O)[nH]c(=O)[nH]c1=O,n
CCn1c(C)c(C(=O)Nc2ccc(OC)cc2)c2cc(OC)ccc21,-86
CN(C)C(Cc1ccc(Cl)cc1)C(=O)c1ccccc1 (centres undefined),-82
COc1cccc(OC)c1C1=NCC(=O)Nc2c1oc1ccc(Br)cc21,n
C=C(C=O)C[C@@H]1C[C@H](O)C2OC3C[C@]4(C)OC5/C=C\CC6OC7C(CC=CCC6OC5CCCC4OC3CC2O1)OC1CC2OC3CC(=O)OC3C[C@@H](C)C[C@@]2(C)OC1C[C@@H]7C (some centres undefined),n
Clc1ccccc1Nc1ncnc(-n2cccc2)n1,-160
COC(=O)C1CN(C#N)N(c2ccc(Cl)cc2)C12c1ccccc1-c1ccccc12 (centres undefined),n
COc1ccc(-c2cc(=Nc3ccccc3)c3cc(C)ccc3o2)cc1,-100
Cc1ccc(CN2C3CCCC2CC(NC(=O)Nc2cccc(F)c2)C3)cc1 (centres undefined),-99
COc1ccc2nc(NC3=NCCN3)sc2c1,-209
O=C1NC(=O)C(=Cc2cccc(OCCOc3ccccc3)c2)C(=O)N1,-87
Cc1ccc2nc3c(cc2c1)CC1(C(=O)N(C)C(=O)N(C)C1=O)C1COCCN31 (centres undefined),-63

# Source: PubChem (Broad Institute)
